system: PAK1; details: concentration: 1 μM, replicates: in singlicate; n = 1
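Note: KINOMEscan kinase panel screen.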

| Structure (SMILES) | %Inh [%] |
| --- | --- |
| COc1cc2nccc(Nc3ccc(NC(=O)c4ccc(C)cc4)c(O)c3)c2cc1OC.Cl [GW440132] | 0 |
| COC(=O)c1c(-c2ccccc2)c2cc(OC)ccc2c(=O)n1Cc1ccccc1 | 31 |
| O=C(O)COc1ncnc2cc(-c3ccc4[nH]ncc4c3)sc12 | 5 |
| COc1ccc(C2=C(Nc3cccc(C(=O)O)c3)C(=O)NC2=O)cc1 [SB-390765] | 0 |
| CCn1c(-c2ccccn2)nc2cnccc21 [SB-736398] | 22 |
| Cn1ccc2ncnc(Oc3ccc(Nc4nc5ccccc5[nH]4)cc3)c21 | 14 |
| O=C(Nc1n[nH]c2cc(-c3cccc(F)c3F)ccc12)C1CC1 [SB-733894] | 3 |
| Clc1cc(Cl)cc(Nc2ccnc(Nc3cc(Cl)cc(Cl)c3)n2)c1 [GSK175726] | 12 |
| Cc1cccc(-c2nc(Nc3ccncc3)c3ccccc3n2)n1 [GW855857] | 0 |
| CCCc1ccc(S(=O)(=O)NC2CCN(c3ccnc(Nc4ccc(F)cc4)n3)C2)cc1 (centres unmarked) [GSK1379715] | 0 |
| COc1ccc(CNC(=O)NC2CCN(c3ccnc(Nc4cc(OC)c(OC)c(OC)c4)n3)C2)cc1 (centres unmarked) [GSK1379748] | 3 |
| Cc1c(O)cccc1Nc1ccnc2ccc(C(F)(F)F)cc12.Cl [GW466413] | 0 |
| Cc1c(Cn2ccn3c(=O)cc(N4CCOCC4)nc23)cccc1C(F)(F)F [GSK2289044] | 16 |
| COC(=O)c1c(-c2ccccc2)c2cc(C(=O)O)ccc2c(=O)n1Cc1ccccc1 | 14 |
| Cl.c1ccc(-c2n[nH]cc2-c2ccnc(-c3ccc(CN4CCOCC4)cc3)c2)nc1 [GW776245] | 6 |
| Cc1cc(NCC(c2ccccc2)c2ccccc2)nc(NCc2ccc(C(F)(F)F)cc2)n1 [GW497681] | 0 |
| COc1cccc(-c2cc(-c3c[nH]nc3-c3ccccn3)ccn2)c1 [GW680338] | 0 |
| O=C(Nc1ccccc1)Nc1cccc(Oc2ccc3nccn3n2)c1 | 0 |
| Nc1ncnc2[nH]c(-c3ccccc3)nc12 [AH5015] | 30 |

system: PAK2; details: concentration: 1 μM, replicates: in singlicate; n = 1

| Structure (SMILES) | %Inh [%] |
| --- | --- |
| COc1cc2ncn(-c3cc(OCC4CCCO4)c(C(N)=O)s3)c2cc1OC (centres unmarked) [GSK204607] | 0 |
| COc1ccccc1-c1ccc2c(NC(=O)C3CC3)n[nH]c2n1 [SB-711239] | 0 |
| Cc1cccc(-c2cc(Nc3ccncc3)c3ccccc3n2)n1 [GSK223675] | 2 |
| COc1ccc(Nc2nccc(-c3cccc(NC(=O)c4cc5cc(F)ccc5[nH]4)c3)n2)cc1 [GSK1229782] | 35 |
| COc1ccc(Nc2nccc(NCCNC(=O)Nc3ccccc3F)n2)cc1 [GSK1379901] | 0 |
| NC(=O)c1nnc2ccccc2c1N | 7 |
| CC(C)(C)c1ccc(C(=O)Nc2cn3cc(Cl)ccc3n2)cc1 | 14 |
| COc1cccc(NC(=O)NC2CCN(c3ccnc(Nc4ccc(F)cc4)n3)C2)c1 (centres unmarked) [GSK1379721] | 0 |
| Cc1ccc(-c2cc(-c3c[nH]nc3-c3ccccn3)ccn2)cc1 [GW684088] | 18 |
| Cc1cc(N2Cc3ccccc3C2)nc(Nc2ccc(S(=O)(=O)N3CCOCC3)cc2)n1.Cl [GSK1669917] | 3 |
| CC(C)(C)c1ccc(C(=O)Nc2cn3cc(-c4cccnc4)ccc3n2)cc1 | 36 |
| Cc1ccccc1-n1cnc2c(N)ncnc21 [SKF-97510] | 11 |
| Fc1cccc(COc2nnc(-c3ccc4c(c3)CCO4)o2)c1 | 55 |
| Cc1ccc(C(=O)Nc2ccc(Nc3ccnc4cc(-c5ccccn5)ccc34)cc2O)cc1.Cl [GW440146] | 15 |
| CS(=O)(=O)c1ccc(-c2c(-c3ncn[nH]3)sc(N3CCOCC3)c2C#N)cc1 | 10 |
| COc1cc2nccc(Nc3ccc(NC(=O)c4ccc(C)cc4)c(O)c3)c2cc1OC.Cl [GW440132] | 0 |
| COC(=O)c1c(-c2ccccc2)c2cc(OC)ccc2c(=O)n1Cc1ccccc1 | 27 |

| Structure (SMILES) | %Inh [%] |
| --- | --- |
| O=C(O)COc1ncnc2cc(-c3ccc4[nH]ncc4c3)sc12 | 3 |
| COc1ccc(C2=C(Nc3cccc(C(=O)O)c3)C(=O)NC2=O)cc1 [SB-390765] | 27 |
| CCn1c(-c2ccccn2)nc2cnccc21 [SB-736398] | 24 |
| Cn1ccc2ncnc(Oc3ccc(Nc4nc5ccccc5[nH]4)cc3)c21 | 0 |
| O=C(Nc1n[nH]c2cc(-c3cccc(F)c3F)ccc12)C1CC1 [SB-733894] | 41 |
| Clc1cc(Cl)cc(Nc2ccnc(Nc3cc(Cl)cc(Cl)c3)n2)c1 [GSK175726] | 0 |
| Cc1cccc(-c2nc(Nc3ccncc3)c3ccccc3n2)n1 [GW855857] | 0 |
| CCCc1ccc(S(=O)(=O)NC2CCN(c3ccnc(Nc4ccc(F)cc4)n3)C2)cc1 (centres unmarked) [GSK1379715] | 2 |
| COc1ccc(CNC(=O)NC2CCN(c3ccnc(Nc4cc(OC)c(OC)c(OC)c4)n3)C2)cc1 (centres unmarked) [GSK1379748] | 0 |
| Cc1c(O)cccc1Nc1ccnc2ccc(C(F)(F)F)cc12.Cl [GW466413] | 0 |
| Cc1c(Cn2ccn3c(=O)cc(N4CCOCC4)nc23)cccc1C(F)(F)F [GSK2289044] | 8 |
| COC(=O)c1c(-c2ccccc2)c2cc(C(=O)O)ccc2c(=O)n1Cc1ccccc1 | 22 |
| Cl.c1ccc(-c2n[nH]cc2-c2ccnc(-c3ccc(CN4CCOCC4)cc3)c2)nc1 [GW776245] | 14 |
| Cc1cc(NCC(c2ccccc2)c2ccccc2)nc(NCc2ccc(C(F)(F)F)cc2)n1 [GW497681] | 2 |
| COc1cccc(-c2cc(-c3c[nH]nc3-c3ccccn3)ccn2)c1 [GW680338] | 0 |
| O=C(Nc1ccccc1)Nc1cccc(Oc2ccc3nccn3n2)c1 | 0 |
| Nc1ncnc2[nH]c(-c3ccccc3)nc12 [AH5015] | 48 |

— publication PMC5540273 (PLoS ONE, 2017)
